# Screening results (PubChem)
# MITF act: activators of MITF-driven TRPM1 promoter reporter, primary screen, cell-based, SK-MEL-5, luciferase, single point; AID 588334, 2011; activation, % at 12.5 µM; SK-MEL-5 TRPM1-promoter luciferase, 24 h; % of positive control, neutral wells = 0; 300,000 tested, 0.75% active;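 active = mean activation of at least 80% with every replicate also reaching 80%; inconclusive = mean reaches 80% but some replicate falls short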
# esBAF inh: Bmi1 luciferase reporter increase in mESCs, primary screen, esBAF inhibitor project, mouse ES cells, Bmi1 luciferase knock-in, single point; reporter increase, % at 12.5 µM; 24 h; 100% = twice the neutral-well signal; 350,000 tested, 2% active; AID 602393, 2012; in the data active = activation above about 40%; inconclusive = no clear call, values can overlap the other calls;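 note: a rise in the Bmi1 reporter signal indicates esBAF inhibition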
# C2C12 statin: suppressors of statin myotoxicity in C2C12 myotubes, primary screen, cell-based, single point, plate reader. C2C12 myotubes + simvastatin, ATP luminescence, 48 h; scaled: DMSO 0, geranylgeraniol control 100. 330,000 tested, 0.78% active. rescue of ATP level, % at 7.49 µM. AID 602340, 2012;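 active = mean ATP rescue above about 67%, or every replicate alone reaching that limit, limit read from the data, passing the limit was not always enough; inconclusive = no clear call, values can overlap the other calls; inactive = mean under the limit and some replicate under it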;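 note: myotubes were challenged with 10 µM simvastatin during compound exposure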
# Wnt act: Wnt/beta-catenin pathway activators, primary screen, cell-based, plate reader, single point | AID 743398, 2014 | 300,000 tested, 1.2% active | Wnt/beta-catenin reporter cell assay, activator | activation, % at 9.35 µM; in the data active = activation above about 30%, passing the limit was not always enough; inconclusive = no clear call, values can overlap the other calls
# MITF TRPM1 inh: inhibitors of MITF-dependent TRPM1 promoter reporter, primary screen, cell-based, SK-MEL-5, single point, luciferase. inhibition, % at 12.5 µM. SK-MEL-5 TRPM1 promoter luciferase, 24 h. 330,000 tested, 0.83% active. AID 488899, 2010;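 active = mean inhibition across replicates of 60% or more, whatever share of single replicates reaches that level; inconclusive = some that reach 60%, reason not given; inactive = mean inhibition across replicates below 60%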
# LMP1 NFkB inh: EBV LMP1-driven NF-kappaB luciferase reporter inhibitors, primary screen, cell-based, luminescence, single point. LMP1-induced NF-kappaB luciferase reporter cells. inhibition, % at 12.5 µM. 350,000 tested, 0.69% active. AID 504558, 2011; in the data active = inhibition above about 41%; inconclusive = no clear call, values can overlap the other calls
# Numbers stand for hits; - = inactive; ? = inconclusive; . = no result given. Only some compounds are listed: those with a hit (about 4% of all), similar ones and a draw of the others.
SMILES,MITF act,esBAF inh,C2C12 statin,Wnt act,MITF TRPM1 inh,LMP1 NFkB inh
Cn1c(=O)n(C)c2cc(NC(=O)Cc3ccccc3[N+](=O)[O-])ccc21,-,-,-,-,-,-
COc1ccc(-c2nn(-c3ccccc3)cc2/C=N/N2C(=O)CSC2=S)cc1,-,-,-,.,104,-
O=C(C[C@@H]1CC[C@H]2[C@@H](COC[C@H](O)CN2Cc2ccc(Oc3ccccc3)cc2)O1)N1CCCCC1,.,-,-,.,.,.
COC(=O)C1=C(C)NC2=C(C(=O)c3ccccc32)C1c1cccc(OC)c1 (stereo unspecified),.,.,.,-,-,-
COC(=O)c1ccc(-c2ccc(F)cc2)nc1C,105,-,-,-,-,-
Cn1c(=O)c2c(nc(CCC3CCCC3)n2C)n(C)c1=O,-,.,.,-,-,-
N/C(=N\N=C\c1ccc(O)c(O)c1)c1nonc1N,-,65,-,-,-,-
CCc1ccc(Nc2nc(C)cc(C)n2)cc1,.,48.6,-,-,-,-
CCN(C(=O)COC(=O)CNC(=O)c1cccc(C)c1)c1c(N)n(Cc2ccccc2)c(=O)[nH]c1=O,-,-,-,-,-,-
C[C@@H]1CN([C@H](C)CO)C(=O)c2cccc(NS(=O)(=O)c3cccs3)c2O[C@@H]1CN(C)Cc1ccc(Oc2ccccc2)cc1,.,-,79.4,.,.,.
FC(F)Sc1ccc(NC(=S)NC2CCCCC2)cc1,-,50.5,-,.,-,-
CC(=O)Nc1cccc(-c2csc(N)n2)c1,-,.,.,-,-,-
CCOC(=O)/C(=N/Nc1ccc(C)cc1)S(=O)(=O)c1ccc(Cl)cc1,-,54,-,.,-,-
COC(=O)Cc1csc(Nc2ccccc2Cl)n1,94,54,-,-,-,-
Cc1cc(-c2nc3cccnc3s2)ccc1NS(=O)(=O)c1cccs1,.,44.9,-,-,.,-
COc1cc(NC(=O)c2cccs2)ccc1NC(=O)c1ccco1,92,92,-,59,-,-
CCC1CCCCN1C(=O)CCCc1ccccc1 (stereo unspecified),-,-,-,-,-,-
Cc1cc(=O)[nH]c(SCC(=O)NC2CCCCCCC2)n1,-,-,-,-,-,-
O=c1cc(C(Cl)(Cl)Cl)oc2c1ccc1ccccc12,-,-,-,-,69,-
CC(=O)c1ccc(NC(=O)C2(c3ccccc3)CCOCC2)cc1,-,55.4,-,-,-,-
C[C@@H]1CN([C@H](C)CO)C(=O)c2cccc(NS(=O)(=O)c3cccs3)c2O[C@@H]1CN(C)Cc1ccc(-c2ccccc2)cc1,.,-,70.1,.,.,.
C[C@H]1CN([C@@H](C)CO)C(=O)Cc2cc(NS(=O)(=O)c3cn(C)cn3)ccc2O[C@@H]1CN(C)Cc1ccc(-c2ccccc2)cc1,.,-,88.2,.,.,.
CCOc1ccc(NC2=CC(=O)C(=O)c3ccccc32)cc1,-,.,.,-,102,-
O=C(NC(=S)Nc1cccc([N+](=O)[O-])c1)c1ccco1,-,49,-,-,-,-
COc1ccccc1C(=O)OCc1cc(=O)n2ccsc2n1,-,.,-,-,-,-
SMILES,MITF act,esBAF inh,C2C12 statin,Wnt act,MITF TRPM1 inh,LMP1 NFkB inh
CCOC(=O)/C(=N\Nc1ccccc1)S(=O)(=O)c1ccccc1,-,-,-,-,-,-
CN1C(=O)c2cc(NC(=O)c3cscn3)ccc2OC[C@@H]2O[C@H](CC(=O)NCC3CC3)CC[C@@H]21,.,-,-,.,.,.
CCN(CC(=O)Nc1c(F)cccc1F)C(=O)CNC(=O)c1ccc2ccccc2c1,-,-,-,-,-,-
O=C(Nc1nnc(-c2ccncc2)s1)C1CCCO1 (stereo unspecified),-,-,-,.,-,-
COc1cccc(C(=O)NCc2ccc(-c3nc4ccccc4s3)cc2)c1,-,51.8,-,-,-,-
O=C(O)CSc1nnc2c(n1)[nH]c1ccccc12,-,.,.,-,-,-
CC1(C)CC(C(CC(=O)O)c2ccccc2)CCO1 (stereo unspecified),-,-,-,-,-,-
CCC(=O)NC(=S)Nc1ccccc1OC,-,-,133,-,-,-
Cc1ccc(S(=O)(=O)Nc2ccc3c(c2)CC(=O)N([C@@H](C)CO)C[C@@H](C)[C@@H](CN(C)Cc2ccc(Cl)c(Cl)c2)O3)cc1,.,-,77,.,.,.
CCCc1cc(C(=O)N/N=C/c2cccn2C)cs1,-,54,-,-,-,-
Cc1cccc(C)c1OCC(=O)Nc1cc(Cl)ccc1-n1cncn1,-,-,-,-,-,-
C/C(=N/NC(=O)c1cc(C2CC2)[nH]n1)c1cccs1,-,-,-,-,-,60
CN1CCN(C(=O)CSc2nc3c(c(=O)n(C)c(=O)n3C)n2C)CC1,-,-,-,-,-,-
C/C=C/c1cnc2c(c1)C(=O)N([C@@H](C)CO)C[C@H](C)[C@H](CN(C)C(=O)Cc1ccccn1)O2,.,-,-,.,.,.
CN(C)CC/C=C1/c2ccccc2COc2ccc(CC(=O)O)cc21,-,-,-,-,-,-
Cc1ccc(-c2cc3nc(-c4ccc(Br)cc4)cc(N)n3n2)cc1,-,.,.,-,-,-
Cc1cc(S(=O)(=O)c2ccc(Cl)cc2)nc(S(=O)(=O)c2ccc(Cl)cc2)c1C#N,.,-,-,-,.,52
CSc1ncccc1C(=O)Nc1ccncc1,-,-,-,-,-,-
O=C(NCCN1C(=O)C2C3C=CC(C3)C2C1=O)Nc1cccnc1 (stereo unspecified),-,-,-,-,-,-
CCOC(=O)c1c(C)[nH]c(C2=NNC(=NC3CC3)SC2)c1C,-,.,.,.,-,50.1
O=C(C1CC1)N1CCN(c2nc3ccccc3s2)CC1,86.8,46.3,-,30.7,-,-
O=C(NCc1cccnc1)c1c[nH]c2cc3c(cc2c1=O)OCCO3,.,62.0,-,.,-,-
Cc1ccc(/C=N/Nc2ccc(C(=O)O)cc2)s1,-,-,-,-,81,70
CN(/N=C/c1ccc2c(c1)OCO2)c1nc(N2CCOCC2)nc(N2CCOCC2)n1,-,.,.,-,-,-
Cc1ccc2c(c1)COc1c3ccc(C(=O)N[C@@H](CO)C(C)C)cc3nn1-2,114,73,-,34,-,-
CCCNC(=O)C[C@H]1C[C@@H]2c3cc(NC(=O)c4ccc5c(c4)OCO5)ccc3O[C@@H]2[C@H](CO)O1,.,-,-,.,.,.
O=C(Cc1ccc(Cl)cc1)NC1CCCCCC1,-,54.3,-,-,-,-
O=C1C=C(c2ccccc2)C[C@H](c2cccs2)[C@H]1n1cnc([N+](=O)[O-])c1,-,-,137.4,-,-,-
Cc1ccc(C(=O)O/N=C(\N)c2ccccn2)cc1,-,-,-,-,67.4,78.9
CCCCn1cnc2c(SCc3ccccc3F)nc(N)nc21,-,50,-,-,-,-
